Test systems include T-47D breast; BT-549 breast; MDA-MB-435 melanoma; SW-620 colon; MCF7 breast; HCT-116 colon; HCC-2998 colon; KM12 colon.
Holding throughout (test): NCI-60 one-dose screen, 48 h (100 = growth as untreated, 0 = no growth, -100 = all killed)
Holding throughout (details): 10 µM unless noted

Where “and” joins values, the source holds several entries; their conditions need not be identical. Equal values may be shown once. Compounds without any hit were thinned out: in the full panel of roughly 83,000, 20% have a hit.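 For each line, cells grew in 96-well plates with the test compound present at a single concentration for 48 hours.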 A number with no mark means an inactive call. Calls of active or inactive are those of the source. The calls were made as follows: active = growth percent below 10; inactive = the rest.

Regarding `CCOC(=O)c1c(-c2ccc(OC)cc2)c(C#N)c2c(C#N)c(N)nn2c1N`, the growth in the experiment with T-47D breast was 12%; in the experiment with BT-549 breast, 37%; in the experiment with MDA-MB-435 melanoma, -38.2% (active); in the experiment on SW-620 colon, 26.9%; with MCF7 breast it was 13.2%; in the experiment with HCT-116 colon it was 16%. Further, the growth is 62.9% in the experiment on HCC-2998 colon and 23.6% with KM12 colon.

`CCCCn1c(C(=O)c2c[nH]c3ccccc23)n[nH]c1=S`: the growth in the experiment on T-47D breast is 77.5%; in the experiment on BT-549 breast, 114%; in the experiment on MDA-MB-435 melanoma, 98.7%; with SW-620 colon it was 101%; with MCF7 breast, 73.2%; in the experiment on HCT-116 colon, 92.4%. For the same compound, the growth was 101% in the experiment with HCC-2998 colon and 92.2% with KM12 colon.

As for `CCOC(=O)c1nnn(Cc2cc(=O)oc3c2ccc2ccccc23)c1C`, the growth in the experiment with T-47D breast was 93.9%; in the experiment on BT-549 breast, 108%; in the experiment on MDA-MB-435 melanoma, 105%; in the experiment with SW-620 colon it was 107%; with MCF7 breast, 92%; in the experiment on HCT-116 colon it was 89.3%. Further, the growth in the experiment on HCC-2998 colon is 106%; in the experiment on KM12 colon it was 104%.

In the case of `COc1cc(/C=C2/C=C(c3ccc(C(C)(C)C)cc3)N(CCc3ccc(S(N)(=O)=O)cc3)C2=O)cc(OC)c1OC`, the growth in the experiment with T-47D breast was 18.2%; in the experiment with BT-549 breast, 48.1%; in the experiment on MDA-MB-435 melanoma, 52.8%; in the experiment on SW-620 colon it was 63.3%; in the experiment with MCF7 breast, 13.1%; in the experiment on HCT-116 colon it was 23.5%. Moreover, the growth in the experiment on HCC-2998 colon is 32.2%; in the experiment with KM12 colon it was 43.8%.

For the compound `Cc1cccc(-c2nnc(SCC(=O)Nc3ncc(Cc4ccccc4)s3)n2N2C(=O)CSC2=S)c1`, the growth in the experiment on T-47D breast is 43.8%; in the experiment on BT-549 breast, 78.5%; in the experiment with MDA-MB-435 melanoma, 48.5%; with SW-620 colon it was 49.6%; in the experiment on MCF7 breast, 56.2%; in the experiment with HCT-116 colon, 25%. Also, the growth was 70.9% in the experiment with HCC-2998 colon and 71.7% in the experiment with KM12 colon.

Turning to `C=C(c1ccc(C(=O)O)cc1)c1cc2c(cc1C)C(C)(C)CCC2(C)C`, the growth was 93.8% and 75.7% in the experiment on T-47D breast; 55.4% in the experiment with BT-549 breast; 95.9% and 84% in the experiment with MDA-MB-435 melanoma; 113% and 97.6% with SW-620 colon; 75.9% and 63.6% in the experiment on MCF7 breast; 71.3% and 50% in the experiment with HCT-116 colon. Also, the growth was 78.6% and 76.1% in the experiment with HCC-2998 colon; 59.2% and 36.3% in the experiment on KM12 colon.

In the case of `C#Cc1cc(C(=O)Nc2ccc(CN3CCN(C)CC3)c(C(F)(F)F)c2)ccc1C`, the growth was 79% with T-47D breast; 101% with BT-549 breast; 28.1% in the experiment on MDA-MB-435 melanoma; 81.3% with SW-620 colon; 70.1% in the experiment on MCF7 breast; 47.8% with HCT-116 colon. Further, the growth in the experiment on HCC-2998 colon was 90.2%; in the experiment with KM12 colon, 70.3%.

Regarding `CC1=C2[C@@H](CC1)[C@]1(C)O[C@@](C(C)C)(C[C@H]1OC(=O)CO)[C@H]2OC(=O)C1CC1c1ccccc1` (some centres not stated), the growth with T-47D breast was 41.5%; with BT-549 breast, 88.8%; with MDA-MB-435 melanoma it was 96.7%; in the experiment on SW-620 colon, 84.6%; with MCF7 breast, 75.1%; in the experiment on HCT-116 colon, 89%. Moreover, the growth in the experiment with HCC-2998 colon is 82.9%; with KM12 colon, 73.9%.

For the compound `N#CC(Cc1cccc2ccccc12)c1cc2ccccc2[nH]1` (configuration not stated), the growth with T-47D breast is 83.8%; in the experiment on BT-549 breast, 90.1%; in the experiment on MDA-MB-435 melanoma, 102%; with SW-620 colon, 89.3%; in the experiment on MCF7 breast, 82.5%; in the experiment with HCT-116 colon it was 83.7%. The growth with HCC-2998 colon was 99.2%; in the experiment on KM12 colon, 88%.

`Nc1ccc(-c2nc3ccc4[nH]ncc4c3c3c2CCCC3)cc1F`: the growth in the experiment on T-47D breast is 14.6%; in the experiment on BT-549 breast it was 10%; in the experiment on MDA-MB-435 melanoma it was 14.2%; in the experiment with SW-620 colon, 18.7%; with MCF7 breast, 29.2%; with HCT-116 colon, 11.1%. In addition, the growth in the experiment on HCC-2998 colon was 44.3%; with KM12 colon it was 12.3%.

Consider `COc1ccc2c(c1)CC[C@@H]1[C@@H]2CC[C@]2(C)C3C(=CCC4C(=O)N(c5ccccc5)C(=O)C43)C[C@@H]12` (some centres not stated), for which the growth in the experiment with T-47D breast is 99.6%; in the experiment on BT-549 breast, 110%; in the experiment on MDA-MB-435 melanoma it was 86.4%; in the experiment on SW-620 colon, 90.6%; with MCF7 breast it was 111%; in the experiment on HCT-116 colon, 66.9%. The growth with HCC-2998 colon and in the experiment with KM12 colon was 93.6% throughout.

As for `COc1cc(/C=N/NC(=O)CCN2c3ccccc3Sc3ccccc32)cc(OC)c1OC`, the growth with T-47D breast was 41.5%; in the experiment on BT-549 breast it was 88.6%; in the experiment with MDA-MB-435 melanoma, 87.4%; in the experiment on SW-620 colon, 90.8%; with MCF7 breast it was 97.3%; in the experiment with HCT-116 colon it was 80.1%. Further, the growth in the experiment on HCC-2998 colon was 113%; in the experiment on KM12 colon, 81.4%.

As for `O=c1cc(N/N=C/c2ccc(F)cc2)c2cc(Cl)ccc2[nH]1`, the growth in the experiment with T-47D breast was 68.5%; in the experiment with BT-549 breast it was 93.6%; in the experiment on MDA-MB-435 melanoma, 78.6%; in the experiment on SW-620 colon it was 101%; in the experiment on MCF7 breast, 84.6%; in the experiment on HCT-116 colon, 84.1%. The results for the growth in the experiment on HCC-2998 colon and in the experiment on KM12 colon were 85.1% and 108%, respectively.

With `CN1C(=O)/C(=C/c2ccc(C(=O)Nc3ncc(Cc4ccccc4Cl)s3)cc2)SC1=S`, the growth in the experiment with T-47D breast was 63.4%; in the experiment on BT-549 breast, 69.5%; in the experiment on MDA-MB-435 melanoma, -18.5% (active); in the experiment with SW-620 colon it was 62%; in the experiment with MCF7 breast it was 61.8%; in the experiment with HCT-116 colon, 63.6%. Besides, the growth was 77.5% with HCC-2998 colon and 46.1% in the experiment on KM12 colon.

For the origin of these results see PubChem BioAssay (NCI).
